CYP2C19 inhib: inhibitors of human CYP2C19; P33261; CYP2C19 Supersomes, luciferin-H EGE luminescence, 30 min; inhibition, % at 5 µM; 21% of 96,000 active; AID 778;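 active = CYP2C19 inhibition above a set limit at 5 µM in the primary screen, cut at about 50% in these data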;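 note: plate controls were negative control wells for no effect and 2.5 mM tranylcypromine positive control for full effect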
Target sequence (P33261 whole entry, looked up): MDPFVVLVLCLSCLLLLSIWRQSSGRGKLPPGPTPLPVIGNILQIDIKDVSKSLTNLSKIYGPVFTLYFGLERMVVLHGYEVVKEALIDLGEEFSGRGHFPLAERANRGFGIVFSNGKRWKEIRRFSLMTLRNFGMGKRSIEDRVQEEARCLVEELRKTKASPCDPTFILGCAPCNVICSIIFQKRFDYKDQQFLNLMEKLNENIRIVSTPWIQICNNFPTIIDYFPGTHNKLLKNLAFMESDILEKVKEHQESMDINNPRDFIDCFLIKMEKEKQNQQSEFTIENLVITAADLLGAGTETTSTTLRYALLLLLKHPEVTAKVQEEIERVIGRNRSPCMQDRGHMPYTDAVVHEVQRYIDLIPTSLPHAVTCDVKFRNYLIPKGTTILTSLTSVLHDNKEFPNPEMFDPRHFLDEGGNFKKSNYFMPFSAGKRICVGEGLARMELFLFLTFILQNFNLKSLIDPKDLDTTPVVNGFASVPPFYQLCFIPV
CYP2C19 activ: increases human CYP2C19 enzyme activity | P33261 | recombinant CYP2C19, luciferin-H EGE luminescence; active compounds read high; 0 = fully inhibited enzyme, 1 = untreated enzyme | activation factor at 5 µM | 96,000 tested, under 10 active | AID 1025;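 active = activation factor of at least 2 at 5 µM in the primary screen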;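 note: 0 = wells with 2.5 mM tranylcypromine and 1 = vehicle-only wells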
PostGolgi ctrl: inhibits growth of the yeast control strain; efflux-deficient yeast background strain, growth absorbance A615, 16 h; inhibition, % at 10 µM; 5% of 98,000 active; AID 738
PostGolgi yeast: growth inhibition of a yeast mutant, post-Golgi transport screen | post-Golgi transport phenotypic cell assay | inhibition, % at 10 µM | 0.9% of 98,000 active;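 note: yeast cells grown in 1536-well plates; yeast grown about 18 h at 30C before absorbance read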
CYP2C9 act: activators of human CYP2C9; recombinant CYP2C9, luciferin-H conversion, luminescence; active compounds read high; factor 1 = untreated enzyme, 0 = blocked; 1.4% of 96,000 active; activation factor at 5 µM;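 active = activation factor of 2 or more for CYP2C9 at a 5 µM dose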;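 note: 0 = sulfaphenazole-blocked wells and 1 = vehicle-only wells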
CYP2C9 inhib: blocks human cytochrome P450 2C9; P11712; CYP2C9 Supersomes, luciferin-H conversion, luminescence; inhibition, % at 5 µM; 20% of 96,000 active;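 active = blocking of liver enzyme CYP2C9 beyond about 50% at 5 µM, limit read from the data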
Starred values were filed as active, the others as inactive. Compounds with a hit are over-represented: about 32% of the library has one in this group of screens. Cut-off read from the data, not from the text of the source, unless noted: active = inhibition above about 30%; inactive = the rest.

How did O=C(CCCN1C(=O)c2cccc3cccc(c23)C1=O)N1CCc2ccccc2C1 do in these assays?
CYP2C19 inhib: 52*; CYP2C19 activ: 0.5; PostGolgi ctrl: 8; PostGolgi yeast: 23; CYP2C9 act: 4*; CYP2C9 inhib: -296

How did C=CCC(NCc1ccco1)c1ccc(OC)cc1OC (configuration not stated) do in these assays?
CYP2C19 inhib: 27; CYP2C19 activ: 0.7; PostGolgi ctrl: -4; PostGolgi yeast: -3; CYP2C9 act: 0.9; CYP2C9 inhib: 9

Results for CCOC(=O)CSc1nc2cc3c(cc2cc1C#N)OCO3 ?
CYP2C19 inhib: 19; CYP2C19 activ: 0.8; PostGolgi ctrl: 2; PostGolgi yeast: 25; CYP2C9 act: 0.6; CYP2C9 inhib: 39

Results for O=C(NC(C(=O)c1ccccc1)n1cnccc1=O)c1ccccc1 (configuration not stated) ?
CYP2C19 inhib: 10; CYP2C19 activ: 0.9; PostGolgi ctrl: 2; PostGolgi yeast: 4; CYP2C9 act: 0.9; CYP2C9 inhib: 11

How did C=CCOC(=O)C1=C(C)OC(N)=C(C#N)C1c1ccccc1F (configuration not stated) do in these assays?
CYP2C19 inhib: 81*; CYP2C19 activ: 0.2; PostGolgi ctrl: 24; PostGolgi yeast: -6; CYP2C9 act: 0.4; CYP2C9 inhib: 56*

Results for CC1=NN(C(=O)c2ccc(C)cc2)C(O)(C(F)(F)OC(F)(F)F)C1 (configuration not stated) ?
CYP2C19 inhib: 20; CYP2C19 activ: 0.8; PostGolgi ctrl: 0; PostGolgi yeast: -11; CYP2C9 act: 0.9; CYP2C9 inhib: 13

Results for Cn1c(-c2c(N)n(CCc3ccccc3)c3nc4ccccc4nc23)nc2ccccc21 ?
CYP2C19 inhib: 58*; CYP2C19 activ: 0.4; PostGolgi ctrl: 78*; PostGolgi yeast: 88*; CYP2C9 act: 0; CYP2C9 inhib: 100*

What do the screens show for `CN(C)c1nc(SCCOC(=O)Nc2ccccc2)nc(N(C)C)n1`?
CYP2C19 inhib: 99*; CYP2C19 activ: 0; PostGolgi ctrl: 13; PostGolgi yeast: -6; CYP2C9 act: 0.3; CYP2C9 inhib: 68*

How did Cn1nccc1/C=C(/C#N)S(=O)(=O)c1ccccc1 do in these assays?
CYP2C19 inhib: 30; CYP2C19 activ: 0.7; PostGolgi ctrl: 12; PostGolgi yeast: -9; CYP2C9 act: 0.8; CYP2C9 inhib: 18

What do the screens show for `Cn1c(SCc2ccc(C(=O)Nc3nccs3)cc2)nnc1-c1ccccc1`?
CYP2C19 inhib: 32; CYP2C19 activ: 0.7; PostGolgi ctrl: 0; PostGolgi yeast: -8; CYP2C9 act: 0.3; CYP2C9 inhib: 68*

Results for O=C(NCCSCc1ccco1)Nc1ccccc1 ?
CYP2C19 inhib: 79*; CYP2C19 activ: 0.2; PostGolgi ctrl: -2; PostGolgi yeast: -1; CYP2C9 act: 0.7; CYP2C9 inhib: 25

Results for O=C(COc1ccc(CO)cc1Cl)Nc1ccc(F)cc1 ?
CYP2C19 inhib: 58*; CYP2C19 activ: 0.4; PostGolgi ctrl: 2; PostGolgi yeast: -13; CYP2C9 act: 0.5; CYP2C9 inhib: 49

How did CC(/C=N/NC(=O)c1ccncc1)=C\c1ccc(C(C)C)cc1 do in these assays?
CYP2C19 inhib: 22; CYP2C19 activ: 0.8; PostGolgi ctrl: 35*; PostGolgi yeast: 30*; CYP2C9 act: 0.9; CYP2C9 inhib: 9

What do the screens show for `CCOc1ccc2oc(=O)cc(C)c2c1`?
CYP2C19 inhib: 12; CYP2C19 activ: 0.9; PostGolgi ctrl: 36*; PostGolgi yeast: 4; CYP2C9 act: 0.9; CYP2C9 inhib: 11

How did Cn1c(Cn2c(C(F)(F)F)nc3ccccc32)nc2ccccc21 do in these assays?
CYP2C19 inhib: 27; CYP2C19 activ: 0.7; PostGolgi ctrl: -4; PostGolgi yeast: -5; CYP2C9 act: 1; CYP2C9 inhib: 4

How did COc1ccc(N2CCN(C(=O)CSc3nnc(CNc4ccccc4)o3)CC2)cc1 do in these assays?
PostGolgi ctrl: -1; PostGolgi yeast: 3

What do the screens show for `COc1cccc(NC(=O)Cn2c(=O)c3c(ncn3Cc3ccccc3)n(Cc3ccccc3)c2=O)c1`?
CYP2C19 inhib: 6; CYP2C19 activ: 0.9; PostGolgi ctrl: 13; PostGolgi yeast: 0; CYP2C9 act: 1.1; CYP2C9 inhib: -6

How did COc1ccc(NC(=O)C2=C(C)C(=O)OC23CCC(C)CC3)cc1Cl (configuration not stated) do in these assays?
CYP2C19 inhib: 32; CYP2C19 activ: 0.7; PostGolgi ctrl: 16; PostGolgi yeast: -8; CYP2C9 act: 0.8; CYP2C9 inhib: 22

How did COC(=O)c1ccccc1NC(=O)c1cccs1 do in these assays?
CYP2C19 inhib: -1; CYP2C19 activ: 1; PostGolgi ctrl: 14; PostGolgi yeast: -1; CYP2C9 act: 1.3; CYP2C9 inhib: -26

What do the screens show for `CC(OC(=O)c1cc2sccc2n1C)C(=O)NCc1ccc(F)cc1` (configuration not stated)?
CYP2C19 inhib: 78*; CYP2C19 activ: 0.2; PostGolgi ctrl: 12; PostGolgi yeast: -4; CYP2C9 act: 0.3; CYP2C9 inhib: 74*

What do the screens show for `CCCCN(C)CCCNC(=O)CC1Oc2ccccc2NC1=O` (configuration not stated)?
CYP2C19 inhib: -22; CYP2C19 activ: 1.2; PostGolgi ctrl: 15; PostGolgi yeast: 4; CYP2C9 act: 1.1; CYP2C9 inhib: -10

Results for Cn1cnnc1SC(C(=O)Nc1cccc(C(F)(F)F)c1)c1ccccc1 (configuration not stated) ?
CYP2C19 inhib: 71*; CYP2C19 activ: 0.3; PostGolgi ctrl: 8; PostGolgi yeast: 2; CYP2C9 act: 0.3; CYP2C9 inhib: 73*

What do the screens show for `CCOC(=O)c1sc2nc(N3CCOCC3)c3c(c2c1N)CCCC3`?
CYP2C19 inhib: 2; CYP2C19 activ: 1; PostGolgi ctrl: 15; PostGolgi yeast: 7; CYP2C9 act: 0.9; CYP2C9 inhib: 9

Results for CCn1nc(NC(=O)c2ccccn2)c2cc3cccc(C)c3nc21 ?
CYP2C19 inhib: 2; CYP2C19 activ: 1; PostGolgi ctrl: 12; PostGolgi yeast: 2; CYP2C9 act: 0.9; CYP2C9 inhib: 7

What do the screens show for `Cc1onc(-c2ccccc2)c1C(=O)N/N=C(\N)COc1ccc(Cl)cc1`?
CYP2C19 inhib: 69*; CYP2C19 activ: 0.3; PostGolgi ctrl: 6; PostGolgi yeast: 4; CYP2C9 act: 0.3; CYP2C9 inhib: 74*

What do the screens show for `c1ccc(CCc2nc(-c3ccccn3)no2)cc1`?
CYP2C19 inhib: 55*; CYP2C19 activ: 0.5; PostGolgi ctrl: 5; PostGolgi yeast: 7; CYP2C9 act: 0.9; CYP2C9 inhib: 6

What do the screens show for `C=CCn1c(COc2ccc3c(c2)CCCC3)nnc1SCC(=O)Nc1cccc(SC)c1`?
CYP2C19 inhib: 29; CYP2C19 activ: 0.7; PostGolgi ctrl: 7; PostGolgi yeast: 2; CYP2C9 act: 0.5; CYP2C9 inhib: 51*
